HCMV antiviral = qHTS Assay for inhibitors of the human cytomegalovirus (HCMV); HFF cells, HCMV-luciferase reporter, 72 h; active compounds read low; activity change, negative = inhibition, % at 57.5 µM; hit rate 4.5% among 410,000; AID 1259415, 2018; in the data active = activity change below about -60%; inconclusive = no clear call, values can overlap the other calls; inactive = above about -39%
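Screen run at 2 compound doses on HFFs infected with reporter HCMV, MOI 1 PFU/cell. Luciferase activity from cell lysates at 72 h post infection gave inhibition relative to buffer-only and Salinomycin wells.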
MARV entry inh = qHTS for inhibitors of binding or entry into cells for Marburg Virus; Marburg virus pseudotyped entry inhibition, cell reporter; Potency, µM (series often up to 37.8 µM), for inactives: top-dose activity change, negative = inhibition, hits mostly inhibitors; hit rate 1.8% among 300,000; AID 540276, 2011; calls by dose curve; tested in HEK293 cells; also: potency is read from the fitted curve at half-maximal effect
Lassa entry inh = qHTS for Inhibitors of binding or entry into cells for Lassa Virus | Potency, µM (highest dose often 37.9 µM), for the others: at the highest dose activity change, negative = inhibition, most hits filed as inhibitors | hit rate 1.2% among 300,000 | Lassa virus pseudotype entry inhibition, cell reporter; calls by dose curve; tested in HEK293 cells; also: potency is read from the fitted curve at half-maximal effect; nearly all actives have a fitted effect of over 50% in size
HCV inh = qHTS Assay for Inhibitors of Hepatitis C Virus (HCV); Huh7.5.1 HCVcc-Cre infection, luciferase reporter, 44 h; Potency, µM (top dose mostly 41.8 µM), inactives show at the top dose activity change, negative = inhibition, actives largely listed as inhibitors; hit rate 3.4% among 340,000; AID 651820, 2012; active = well fitted inhibition curve with a large enough effect; inconclusive = small, poorly fitted or top-dose-only effect, or another doubt; inactive = no such curve, though single readings can be large or run the other way; also: potency is read from the fitted curve at half-maximal effect
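Luciferase read-out (15 sec integration) after a 15 min room-temperature substrate step quantifies HCVcc-Cre infection. Cells, 1,000 per well, had compound added 4 h post-plating, then virus at ~0.5 moi, and were cultured 44 h.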
VACV mCherry inh = qHTS for Stage-Specific Inhibitors of Vaccinia Orthopoxvirus: mCherry Reporter Primary qHTS. Vaccinia virus mCherry reporter infection, fluorescence. Potency, µM (titrated, usually from 36.5 µM), without a hit: top-dose activity change, negative = inhibition, usual class: inhibitors. hit rate 0.63% among 310,000. AID 720579, 2013; calls by dose curve; tested in A549 cells; also: potency is read from the fitted curve at half-maximal effect; nearly all actives have a fitted effect of over 35% in size
Vaccinia Venus = qHTS for Stage-Specific Inhibitors of Vaccinia Orthopoxvirus: Venus Reporter Primary qHTS | Vaccinia virus Venus reporter expression, fluorescence | Potency, µM (series often up to 36.5 µM), for inactives: at the highest dose activity change, negative = inhibition, actives largely listed as inhibitors | hit rate 0.46% among 330,000 | AID 720580, 2013; calls by dose curve; tested in A549 cells; also: potency is read from the fitted curve at half-maximal effect; nearly all actives have a fitted effect of over 30% in size
* marks the source's active call; other numbers are inactive results; i = inactive; ? = inconclusive; . = no result shown; [ ] = dose if it differs, or a comment. Compounds with a hit are over-represented: about 7.8% of the library has one in this group of screens. % is scaled to controls: 0 for no effect and ±100 for the full control effect.

SMILES | HCMV antiviral | MARV entry inh | Lassa entry inh | HCV inh | VACV mCherry inh | Vaccinia Venus
CCC1CCCCN1C(=O)c1c[nH]c2ccc(S(=O)(=O)Nc3cccc(OC)c3)cc2c1=O (stereo not given) | 10 | . | 29%[46.1 µM] | . | 1% | -5%
CC(C)C[C@@H]1COc2cccc(NN3CCN(C)CC3)c2S(=O)(=O)N1 | . | . | -1%[46.1 µM] | . | . | .
Cc1ccc(NC(=O)CN2C(=O)CC(c3ccc(F)cc3)=Nc3ccccc32)cc1F | -81* | . | 6%[46.1 µM] | . | ? | ?
COc1cccc(C(=O)Nc2cccc(-c3cn4ccsc4n3)c2)c1OC | 84 | . | -15%[46.1 µM] | . | -13%[7.34 µM] | -10%[7.34 µM]
COc1ccc(C(=O)Cn2nc(CNc3ccc(Br)cc3)[n+]3c2CCCCC3)cc1 | -60* | ? | -27% | -2% | -6% | -8%
Cc1cc(NC(=O)C2CCC2)n(-c2ccccn2)n1 | 36 | -5% | -10% | 10µM* | i | -16%
CCC1CN(C(=O)NCc2ccccc2)c2cc(Cl)ccc2O1 (stereo not given) | -18 | . | -11%[46.1 µM] | 5.6µM* | -2% | -7%
O=C(CCCc1ccccc1)Nc1ccnn1C1CCN(Cc2ccccc2)CC1 | 0 | . | . | -24% | . | .
O=C(NCc1ccc2c(c1)CCN2C(=O)c1ccncc1)c1cccc(Cl)c1 | 32 | . | -17%[46.1 µM] | . | -23% | -12%
C#CCN(C[C@@H]1[C@@H](OC(=O)NCCCCCC)[C@@H](OC(=O)NCCCCCC)Cn2c(=O)ccc(=O)n21)S(=O)(=O)c1ccc(C)cc1 | -104* | . | . | . | ? | 5.6µM*
Cn1nnc2c(N3CCN(Cc4ccccc4)CC3)ncnc21 | . | . | . | . | -26% | -19%
CCOc1cccc(CC(=O)NCc2ccc3c(c2)CCN3C(=O)c2cccc(C)c2)c1OCC | -67* | ? | 11µM* | . | ? | ?
CCN1C(=O)N(S(=O)(=O)C(F)(F)F)C(c2ccccc2)C(C(=O)OC)=C1C (stereo not given) | . | -6%[14.2 µM] | ? | . | . | .
Cc1c(C(=O)N2CCCCC2CCN2CCCC2=O)oc2c(F)cccc12 (stereo not given) | -63* | -1% | 2% | 20% | i | -16%
Cc1sc2ncn(CC(=O)Nc3ccc(C(C)C)cc3)c(=O)c2c1S(=O)(=O)N1CCN(c2ncccn2)CC1 | 26 | -2%[46.1 µM] | 7%[46.1 µM] | . | 11% | -1%
C[C@H]1CCC/C=C/[C@@H]2C[C@H](O)C[C@H]2[C@@H](O)/C=C/C(=O)O1 | -76* | 0.28µM* | 0.4µM* | ? | -6% | ?
O=C(c1ccccc1)N1CCOC12CCN(c1ncc(C(F)(F)F)cc1Cl)CC2 | -61* | -27% | ? | 8% | . | -23%
COc1ccc(-c2n[nH]c3c2CN(C(=O)c2ccc(OC)c(OC)c2)CC3)cc1 | -40 | . | . | -19% | . | .
COc1ccc(CNC(=O)CN(c2ccc(C(C)C)cc2)S(=O)(=O)c2c(C)noc2C)cc1 | -31 | . | . | 10µM* | . | .
CCCCOCCCNC(=S)Nc1ccc(S(=O)(=O)N2CCOCC2)cc1 | -30 | . | . | -26% | . | .
COc1ccc(N2C(N)=NC(N)=NC2(C)C)cc1 | ? | ? | ? | -19% | ? | 11µM*
COc1ccc(CNC(=O)c2cccc(S(=O)(=O)N3CCCCC3)c2)cc1OC | -87* | . | . | 6.3µM* | . | .
Cc1nc(N)sc1C(=O)N/N=C/c1ccccc1[N+](=O)[O-] | 83 | . | . | . | . | .
Cc1ccc(C(=O)Nc2ccc3nc(N4CCCCC4)cc(C)c3c2)cc1F | ? | . | 13%[46.1 µM] | . | -21% | -11%
Cc1cccc(NC(=O)c2ccccc2O)c1C | -86* | -16% | 11% | -7% | -11% | -26%
SMILES | HCMV antiviral | MARV entry inh | Lassa entry inh | HCV inh | VACV mCherry inh | Vaccinia Venus
Cc1nc(/C(N)=N/OC(=O)c2c(-c3ccccc3Cl)noc2C)cs1 | -39 | 7.9µM* | -25% | -13% | i | -19%
COc1cccc2c1cc1c(=O)n(CC(=O)NC3CC3)nc(C)n12 | -15 | 2%[46.1 µM] | . | . | i | -13%
COc1ccccc1-c1nnc(NC(=O)CCS(=O)(=O)c2ccccc2)o1 | -5 | 20% | 7% | -4% | 8.9µM* | ?
O=C(Nc1ccncc1)C1CC(=O)N(c2ccccc2)C1 (stereo not given) | 0 | 2%[46.1 µM] | 2% | 23% | i | -6%
CCOC(=O)c1c(NC(=O)CSc2nnnn2C)sc(C)c1-c1ccc(C)cc1 | ? | 23µM* | ? | ? | . | .
CCN1CCN(c2cc(C)c3cc(NC(=O)c4cc(Br)ccc4Cl)ccc3n2)CC1 | -72* | ? | ? | . | -20% | -23%
O=C(CSc1nnc(-c2cccs2)o1)c1cccs1 | 28 | 17% | 14% | -15% | ? | ?
NC1=C(Cl)C(=O)c2ccccc2C1=O | -13 | ? | -11% | 8.9µM* | ? | ?
COC(=O)c1cccc(NC(=O)C2CCN(S(=O)(=O)Cc3ccccc3)CC2)c1C | 18 | -1%[46.1 µM] | 0%[46.1 µM] | . | -7% | -2%
CCOc1cc(/C=N/O)ccc1OCc1ccc(F)cc1 | -30 | ? | 5% | 7.1µM* | i | -22%
CCCOC(=O)c1ccc(Oc2c(-c3ccc(OCC)cc3O)n[nH]c2C)cc1 | -98* | ? | ? | ? | -36% | ?
COC(=O)c1c(-c2cc(OC)cc(OC)c2)sc2ccc(OC)cc12 | 1 | . | . | 13µM* | -16% | -16%
Cc1ccc2c(C)nc(/N=C(\N)NC(=O)N3c4ccccc4Sc4ccccc43)nc2c1 | ? | ? | 9% | ? | -16% | -8%
CCOC(=O)CN1C(=O)[C@]2(OCCC=C[C@@H]2C)c2cc(OC)ccc21 | . | 13%[14.2 µM] | . | . | . | .
CCN1CCN(c2c(S(=O)(=O)c3ccc(OC)cc3)cnc3cc(OC)c(OC)cc23)CC1 | -39 | ? | . | . | -26% | -14%
O=C(NC(=S)NNC(=O)c1ccccc1O)c1ccccc1 | 119 | -13%[46.1 µM] | -13%[46.1 µM] | -21% | ? | -16%
Cc1cc(C)nc(-n2nc(C)cc2Nc2ccccc2)n1 | -66* | ? | -27% | 10µM* | . | ?
FC(F)(F)c1nc2ccccc2n2c(-c3ccc(Cl)cc3Cl)nnc12 | 40 | 4% | 15% | 4% | . | -17%
O=C(COc1ccc(Cl)cc1Cl)N/N=C/c1ccc(OC2OC(CO)C(O)C(O)C2O)cc1 (stereo not given) | -79* | . | . | 3% | . | .
CC(=O)/C=C/c1ccccc1Oc1c(F)c(F)nc(F)c1F | -67* | . | . | -19% | . | .
Cc1ccccc1Nc1ncnc2c1c(-c1ccccc1)cn2-c1ccc(F)cc1 | -26 | . | -9%[46.1 µM] | . | -11% | -5%
CCC1CCCCN1C(=S)NN=C(C)c1ccccn1 (stereo not given) | -98* | . | . | . | . | .

Compound activity as filed in PubChem BioAssay.
